Shown is part of a subset that was picked to be rich in hits.
Cycloheximide cs: counter-screen for Shiga toxin inhibitors: cycloheximide protein synthesis inhibition | cell reporter, cycloheximide protein synthesis inhibition counterscreen | max response, % | 300,000 compounds, 12% hits | AID 2314; in the data active = max response mostly above about 13%, no sharp cut-off; inactive = mostly below about 14%; also: read at 38.3 µM for the half of the compounds with a filed dose; 0% is about no effect
Tb PYK inh: inhibitors of Trypanosoma brucei pyruvate kinase; 410,000 compounds, 0.12% hits; Potency, µM (series often up to 76.8 µM), inactives show at the highest dose activity, negative = inhibition, hits mostly inhibitors; TbPYK enzyme, Kinase-Glo Plus ATP luminescence, 45 min; Q57TT1; also: potency is read from the fitted curve at half-maximal effect; % is scaled to controls: 0 for no effect and ±100 for the full control effect; nearly all actives have a fitted effect of over 50% in size
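Luminescent Kinase-Glo Plus end-point after 45 min room-temperature reaction of T. brucei pyruvate kinase started with 130 uM ADP (final). Buffer TEA 50 mM pH 7.2 with KCl, MgCl2, BSA, Tween-20; titration-based qHTS with fitted concentration-effect curves.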
LmPK inh: LmPK (Leishmania mexicana) enzyme inhibition; purified LmPK, Kinase-Glo ATP luminescence, 1 h; Potency, µM (highest dose often 57.5 µM), inactives show at the top dose activity change, negative = inhibition, actives largely listed as inhibitors; 290,000 compounds, 0.37% hits; AID 1721; also: potency is read from the fitted curve at half-maximal effect; % is scaled to controls: 0 for no effect and ±100 for the full control effect
Target sequence (Q27686 whole entry, looked up): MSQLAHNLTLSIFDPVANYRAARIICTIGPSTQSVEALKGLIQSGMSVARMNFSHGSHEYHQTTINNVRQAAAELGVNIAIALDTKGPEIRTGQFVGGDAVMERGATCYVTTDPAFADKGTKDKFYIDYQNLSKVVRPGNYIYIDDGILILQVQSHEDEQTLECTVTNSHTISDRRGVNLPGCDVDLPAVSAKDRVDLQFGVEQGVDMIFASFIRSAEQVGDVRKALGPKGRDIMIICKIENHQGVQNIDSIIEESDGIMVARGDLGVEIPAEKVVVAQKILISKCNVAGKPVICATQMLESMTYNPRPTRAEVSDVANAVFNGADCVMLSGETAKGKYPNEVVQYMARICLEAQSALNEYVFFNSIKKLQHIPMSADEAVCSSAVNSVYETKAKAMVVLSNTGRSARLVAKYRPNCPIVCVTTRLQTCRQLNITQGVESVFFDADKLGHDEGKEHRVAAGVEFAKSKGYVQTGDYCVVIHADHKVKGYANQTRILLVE
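Kinase-Glo luminescence read after 1 h RT reaction of 0.1 nM LmPK with 0.5 mM PEP and 0.1 mM ADP. Activity scaled between uninhibited and enzyme-free controls.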
Shiga inhibitor: blocks Shiga toxin action in Vero cells | Vero cells, Shiga toxin protein synthesis inhibition reporter | 290,000 compounds, 9.2% hits | inhibition, % at 38.7 µM | AID 2315; in the data active = inhibition mostly above about 28%, no sharp cut-off; inactive = mostly below about 43%; also: 0% is about no effect
Giardia FBPA inh: blocks Giardia fructose-bisphosphate aldolase activity. purified Giardia FBPA. Potency, µM (titrated, usually from 59.6 µM), without a hit: at the top dose activity, negative = inhibition, hits mostly inhibitors. 290,000 compounds, 0.71% hits. AID 2451; also: potency is read from the fitted curve at half-maximal effect; % is scaled to controls: 0 for no effect and ±100 for the full control effect; nearly all actives have a fitted effect of over 55% in size
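40 nM FBPA preincubated 10 min at RT with compound (up to 57.5 uM final), then substrate plus GAPDH/TPI/NAD/arsenate coupling and diaphorase/resazurin added. Fluorescence read after 20 min at RT, 525/598 nm.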
RE007 growth inh: less growth of the S. pombe RE007 Vpr strain; Potency, µM (titrated, usually from 92.2 µM), for inactives: top-dose activity change, negative = less growth, most hits filed as inhibitors; 360,000 compounds, 0.21% hits; S. pombe RE007 Vpr strain, BacTiter-Glo ATP luminescence, 24 h; active = well fitted falling curve with a large enough effect; inconclusive = small, poorly fitted or top-dose-only effect; inactive = no such curve, though single readings can be large or run the other way; also: potency is read from the fitted curve at half-maximal effect; % is scaled to controls: 0 for no effect and ±100 for the full control effect; nearly all actives have a fitted effect of over 50% in size
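Fission yeast RE007 carrying one integrated HIV-1 vpr copy, seeded at OD 0.01 in PMG+AL medium with 23 nL pinned compound. Grown 24 h at 30 degrees; viability read by BacTiter-Glo luminescence after 5 min.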
* = called active by the depositor; ? = inconclusive; nt = no result shown; + = active, no number; [ ] = remark or other dose. Unless noted, calls follow the shape of the dose curve; as a rule, active = well fitted curve in the direction sought with a large enough effect; inconclusive = small, poorly fitted or top-dose-only effect, or another doubt; inactive = no such curve, though single readings can be large; an effect the other way counts as inactive or inconclusive.

SMILES	Cycloheximide cs	Tb PYK inh	LmPK inh	Shiga inhibitor	Giardia FBPA inh	RE007 growth inh
Cc1cnc(NC(=O)Cc2ccc(Br)cc2)s1	2	-13%	-5%	2	4%	5%
CCOC(=O)Nc1sc2c(c1C(N)=O)CCC(C)C2 (configuration not stated)	1	-2%	-1%	-2	2%	-5%
CN(C)CCCNc1cc(C(C)(C)C)nc2c(-c3ccc(Cl)cc3)cnn12	40*	1%	7%	53*	0%	11%
CCC(C)NC(=O)c1ccc(CSCc2cccc(F)c2)o1 (configuration not stated)	25*	1%	1%	33	3%	8%
CCOCCCNC(=O)c1cc(=O)[nH]c2ccc(S(=O)(=O)N3CCCC3)cc12	nt	1%	nt	nt	nt	nt
Nn1c(SCc2ccccc2F)nnc1-c1cccnc1	40*	1%	-6%	75*	-4%	0%
O=C(O)CSc1nnc2c(n1)[nH]c1ccccc12	18	6%	28µM*	18	-1%	36%
O=C(C1COc2ccccc2O1)N1CCN(c2nc3ccc(F)cc3s2)CC1 (configuration not stated)	nt	-3%	nt	nt	nt	nt
Cc1ccc(C(=O)CCc2ccc(N)cc2)cc1	31*	4%	2%	96*	-7%	9%
O=C(CSCc1cnn(-c2ccccc2)c1-n1cccc1)NCc1ccc(F)cc1	nt	-1%	nt	nt	nt	nt
CCCOC(=O)/C(=C\C=C\c1ccccc1)NC(=O)c1ccccc1	16*	2%	9%	15	-2%	-5%
O=C(N/N=C/c1ccccc1F)NC12CC3CC(CC(C3)C1)C2	33*	0%	3%	54*	8%	1%
Cc1csc(NC(=O)c2cccn2C)n1	62*	-24%	18µM*	102*	nt	-27%
O=C(NN=Cc1c(O)ccc2ccccc12)c1ccc2c(c1)OCO2	nt	-1%	nt	nt	nt	3%
COc1ccc(N=Cc2oc3ccc4ccccc4c3c2O)cc1	50*	-3%	-10%	72*	-2%	-16%
O=C(Cc1ccccc1)Nc1ccc(NC(=O)c2ccccc2)c(Cl)c1	2	-6%	0%	2	24%	22%
Cc1cc2nc3c(=O)[nH]c(=O)[nH]c3nc2c([N+](=O)[O-])c1N	-2	-7%	3%	-12	5µM*	-15%
COCCn1nnnc1C(c1cccs1)N1CCN2CCCC2C1 (configuration not stated)	14*	-15%	-11%	54*	3%	15%
O=C(COC(=O)c1ccccc1NC(=O)c1ccccc1)c1cccc([N+](=O)[O-])c1	-1	4%	-1%	-8	1%	-6%
Cc1cc(C)n2c(Nc3cccc(C(F)(F)F)c3)c(-c3ccsc3)nc2n1	nt	-5%	nt	nt	nt	nt
CC(C)CCNC(=O)CSc1nc2ccccc2s1	8	1%	2%	4	21%	6%
CC(Cc1cnccn1)NC(=O)c1cc(COc2ccc(F)cc2F)on1 (configuration not stated)	9	-17%	0%	-15	6%	3%
CCOC(=O)N/N=C/c1ccc(N(CC)CC)cc1O	23*	3%	1%	62*	-3%	-10%
CCOc1ccc(CN(C)CC(=O)NCc2ccccc2)cc1	3	3%	2%	-7	6%	7%
Cn1c(C(=O)NCCc2c[nH]c3ccccc23)cc2sccc21	82*	0%	9%	89*	12%	3%
SMILES	Cycloheximide cs	Tb PYK inh	LmPK inh	Shiga inhibitor	Giardia FBPA inh	RE007 growth inh
O=C(NCc1nc2ccccc2[nH]1)c1cccc(S(=O)(=O)N2CCCCC2)c1	-2	4%	2%	-11	-14%	0%
O=C(CN1C(=O)CCC1=O)Nc1nc(-c2nc3ccccc3s2)cs1	25*	-9%	-1%	+	5%	9%
Clc1ccc(CO/N=C2\CCCc3nonc32)cc1	27*	-23%	0%	22	-6%	-16%
O=[N+]([O-])c1ccc2c(c1)Cc1cc(F)ccc1-2	nt	-4%	nt	nt	nt	-18%
CN=c1scc(-c2ccc(OC)cc2)n1/N=C(\C)c1cccnc1	32*	3%	-3%	57*	1%	1%
CCCCC(Sc1nc2cc3c(cc2c(=O)n1CCCC(=O)NCc1ccc(OC)cc1)OCO3)C(=O)OCC (configuration not stated)	nt	0%	nt	nt	nt	nt
CCCC1CC(C)(c2csc(Nc3ccc(OCC)cc3)n2)OC1=O (configuration not stated)	20*	-7%	1%	60*	1%	1%
COCC(=O)N(Cc1ccccc1)c1ccccn1	-4	3%	-2%	-3	2%	6%
Cc1cccc(NNC(=O)C2CCC2)c1	-4	2%	-1%	-8	-4%	27%
COc1cccc(C(=O)Nc2cc3cc(OC)ccc3oc2=O)c1	nt	-3%	nt	nt	nt	nt
COc1cccc(C(=O)NCC(c2ccc(N(C)C)cc2)N2CCOCC2)c1OC (configuration not stated)	nt	-4%	nt	nt	nt	nt
COC(=O)c1ccc(NC(=O)CSc2ccc(-c3sc(-c4ccccc4)nc3C)nn2)cc1	nt	0%	nt	nt	nt	nt
CN(C)C(=S)N=c1ssc(=S)n1Cc1cccnc1	nt	-22%	nt	nt	nt	-16%
O=C(Nc1ccc(OC(F)(F)F)cc1)c1ccc2nc[nH]c2c1	33*	-7%	5%	nt	?	4%
CSc1cccc(NC(C)=O)c1	-1	3%	-2%	6	-1%	5%
CCC(C)C(C(=O)OCC[N+](C)(CC)CC)c1ccccc1 (configuration not stated)	nt	1%	nt	nt	nt	nt
CCSC[C@H](NC(=O)[C@H](C)N)C(=O)N[C@@H](CC(=O)O)C(=O)N[C@H](C(=O)N[C@@H](C)C(=O)N[C@H](C(=O)N[C@@H](CSCC)C(=O)N[C@H](C(=O)N[C@H](C(=O)N[C@@H](Cc1cnc[nH]1)C(=O)N[C@@H](CCCNC(=N)N)C(=O)N[C@@H](CC(C)C)C(=O)N[C@@H](C)C(=O)NCC(=O)N[C@@H](CC(C)C)C(=O)N[C@@H](CC(C)C)C(=O)N[C@@H](CO)C(=O)N[C@@H](CCCNC(=N)N)C(=O)N[C@@H](CO)C(=O)NCC(=O)NCC(=O)N[C@H](C(=O)N[C@H](C(=O)N[C@@H](CCCCN)C(=O)N[C@@H](CC(N)=O)C(=O)N[C@@H](CC(N)=O)C(=O)N[C@@H](Cc1ccccc1)C(=O)N[C@H](C(=O)N1CCC[C@H]1C(=O)N[C@H](C(=O)N[C@@H](CC(N)=O)C(=O)N[C@H](C(=O)NCC(=O)N[C@@H](CO)C(=O)N[C@@H](CCCCN)C(=O)N[C@@H](C)C(=O)N[C@@H](Cc1ccccc1)C(N)=O)C(C)C)[C@@H](C)O)C(C)C)C(C)C)C(C)C)[C@@H](C)O)C(C)C)[C@@H](C)O)[C@@H](C)O	5	nt	nt	-4	1%	nt
CS(=O)(=O)c1ccc2nc(NC(=O)c3ccco3)sc2c1	36*	-11%	?	40*	8%	-17%
O=C(Nc1ccc(Cl)cc1)N1CCC(c2nc(-c3cccs3)no2)CC1	24*	0%	-11%	49*	4%	3%
CCOc1ccc(OCc2ccc(C(=O)N3CCOCC3)cc2)cc1	36*	nt	-3%	44*	0%	-8%[3.69 µM]
CN=C(NC)NCc1ccccc1	nt	14%	nt	nt	nt	nt
S=c1[nH]nc(-c2ccco2)n1/N=C/C(Cl)=C/c1ccccc1	53*	-41%	1%	73*	4%	-9%
CCN1CCN(c2ccc(NC(=O)c3ccc(Br)o3)cc2)CC1	43*	4%	0%	111*	1%	1%
COc1ccc(NC(=O)c2cc(C)n(Cc3cccs3)c2C)cc1	62*	-8%	-8%	82*	-6%	1%
COc1ccccc1/C=C/c1nc(C#N)c(NCc2ccccc2)o1	nt	-5%	nt	nt	nt	nt

High-throughput results (PubChem BioAssay)
